USP30 block = inhibitors of human USP30 deubiquitinase. Ubiquitin carboxyl-terminal hydrolase 30 (Homo sapiens), Q70CQ3. inhibition, % at 25 µM. purified USP30, Ub-rhodamine cleavage fluorescence. AID 1645860, 2021. hit rate 5.3% among 47,000
USP8 inh = inhibitors of human USP8 deubiquitinase. purified USP8, Ub-rhodamine cleavage fluorescence, 30 min. inhibition, % at 20 µM. hit rate 4.2% among 47,000. AID 1645853, 2021
USP17 inh = inhibitors of human USP17 deubiquitinase; purified USP17, Ub-rhodamine cleavage fluorescence, 3 h; inhibition, % at 50 µM; hit rate 6.5% among 47,000
USP28 block = inhibitors of human USP28 deubiquitinase; Ubiquitin carboxyl-terminal hydrolase 28 (Homo sapiens), Q96RU2; purified USP28, Ub-rhodamine cleavage fluorescence, 30 min; inhibition, % at 25 µM; hit rate 3% among 47,000; AID 1645857, 2021
USP10 inh = inhibitors of human USP10 deubiquitinase; purified USP10, Ub-rhodamine fluorescence, 60 min; hit rate 1.1% among 47,000; Ubiquitin carboxyl-terminal hydrolase 10 (Homo sapiens), Q14694; inhibition, % at 20 µM
Target sequence (Q14694 whole entry, looked up): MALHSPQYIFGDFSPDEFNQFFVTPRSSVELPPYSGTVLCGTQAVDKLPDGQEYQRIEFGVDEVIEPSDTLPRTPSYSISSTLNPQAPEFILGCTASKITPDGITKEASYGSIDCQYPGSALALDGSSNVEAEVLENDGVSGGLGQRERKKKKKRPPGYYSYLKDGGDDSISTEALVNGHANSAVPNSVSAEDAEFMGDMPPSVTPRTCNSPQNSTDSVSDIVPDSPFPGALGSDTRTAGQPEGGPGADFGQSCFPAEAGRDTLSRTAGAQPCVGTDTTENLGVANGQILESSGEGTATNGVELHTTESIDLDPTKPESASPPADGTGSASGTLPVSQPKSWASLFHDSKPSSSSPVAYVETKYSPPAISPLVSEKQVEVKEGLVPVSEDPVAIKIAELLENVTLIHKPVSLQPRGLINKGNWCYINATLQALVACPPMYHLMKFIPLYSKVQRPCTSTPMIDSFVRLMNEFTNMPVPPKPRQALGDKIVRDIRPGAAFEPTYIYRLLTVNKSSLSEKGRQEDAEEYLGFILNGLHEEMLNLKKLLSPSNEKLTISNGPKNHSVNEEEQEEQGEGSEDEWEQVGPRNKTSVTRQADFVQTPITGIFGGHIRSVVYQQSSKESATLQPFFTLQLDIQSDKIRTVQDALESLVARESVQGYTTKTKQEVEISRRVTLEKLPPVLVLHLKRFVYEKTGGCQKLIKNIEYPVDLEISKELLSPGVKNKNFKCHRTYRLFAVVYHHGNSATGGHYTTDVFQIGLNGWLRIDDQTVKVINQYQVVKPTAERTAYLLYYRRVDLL
OTUD3 inh = inhibitors of human OTUD3 deubiquitinase; hit rate 0.7% among 47,000; inhibition, % at 25 µM; purified OTUD3, Ub-rhodamine fluorescence, 2 h
An asterisk follows results filed as active; . = no result shown. In the library only some 13% were active in any assay of this set; here they are far more common. Rule as the data show it: active = inhibition above about 30%; inactive = the rest.

SMILES	USP30 block	USP8 inh	USP17 inh	USP28 block	USP10 inh	OTUD3 inh
COc1ccc(NC(=O)c2ccc(S(C)(=O)=O)cc2Cl)cc1	-14	5	9	46*	1	-2
CCCN(C(=O)[C@H]1[C@@H]2C[C@@H]3[C@H]1C(=O)O[C@@H]3C2)c1ccccc1OCC	14	0	19	14	1	11
CCOC(=O)c1cc(C#N)c(NCc2ccccc2OC)nc1-c1ccccc1	-7	-8	-2	-1	10	4
CCn1c(CC(=O)Nc2ccccc2)nnc1SCC(=O)c1ccccc1	12	12	7	6	2	6
Cc1cccc(C(=O)Nc2nnc3n2CCCS3)c1	13	-23	-2	27	2	14
Cc1cccc(OCC(=O)N(C)Cc2cc(=O)[nH]c3ccccc23)c1	27	30*	22	14	1	13
Cc1ccc(C(=O)N2CCN(C(=O)c3cc4ccccc4[nH]3)CC2)cc1	26	15	37*	15	2	14
Cc1ccc(-c2cc(CNC(=O)COc3ccccc3F)no2)cc1	29	15	30	14	0	11
Cc1ccc(-c2noc(Cc3nnc(-c4ccccc4)o3)n2)cc1	-10	-13	20	0	-4	-14
COc1cc(NC(=O)Cc2csc(NC(=O)c3ccc(=O)[nH]c3)n2)cc(OC)c1OC	-57	23	4	-9	-5	5
Cc1nc(Nc2ccc(NC(=O)CC(C)C)cc2)cc(N2CCOCC2)n1	-19	-157	-10	-1	-1	-10
Cc1ccc(N2C(=O)c3ccccc3C2Nc2ccc(F)cc2)nc1 (centres undefined)	-20	2	-15	-13	-1	-18
CC1=CC[C@]2(C)C[C@@H](O)[C@](O)(C(C)C)C2CC1 (some centres undefined)	32*	6	1	1	2	-6
CCCCCCCCC/C=C/C(=O)CCc1c(O)c(C=O)c2c(c1O)C(=O)OC2O (centres undefined)	-9	31*	75*	71*	45*	75*
CCc1cc(=O)oc2cc(OCC(=O)NC(c3ccccc3)c3ccccc3)ccc12	44*	7	4	14	11	19
CCOC(=O)C1(Cc2cc(-c3ccccc3C)no2)CCCN(Cc2cncn2C)C1 (centres undefined)	-11	-3	-5	-17	2	-9
O=C(Cc1nnc(-c2cnccn2)o1)Nc1ccc(C(F)(F)F)cc1	4	55*	15	15	-1	10
CCCn1nnnc1CN1CCc2cc(OC)c(OC)cc2C1c1ccccc1 (centres undefined)	33*	13	10	8	6	10
CCOC(=O)COc1nc(-c2ccccc2)cc(-c2cccs2)c1C#N	-9	6	-5	-14	4	-9
CC(=O)c1ccc(NC(=O)C2CC(=O)Nc3nc(SCc4ccccc4)nn32)cc1 (centres undefined)	4	15	-2	7	30*	8
CN1CCN(C2(CNC(=O)COc3ccccc3[N+](=O)[O-])CCCCC2)CC1	-15	-153	-24	-8	-4	0
COc1ccc(Nc2nc(C(=O)NCc3ccc4c(c3)OCO4)cc3occc23)cc1	-37	67*	63*	25	33*	-2

Compound activity (PubChem BioAssay)
